FBA Mtb inh: Mtb FBA enzyme inhibitors, primary screen, biochemical, fluorescence, strain H37Rv; purified M. tuberculosis FBA, fluorescence read-out; actives 2.3% (n = 360,000); Fructose-bisphosphate aldolase (Mycobacterium tuberculosis (strain ATCC 25618 / H37Rv)), …; inhibition, % at 1 µM; in the data active means inhibition above about 27%;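 further: 0% = vehicle and 100% = reference inhibitor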
Target sequence (P9WQA3 whole entry, looked up): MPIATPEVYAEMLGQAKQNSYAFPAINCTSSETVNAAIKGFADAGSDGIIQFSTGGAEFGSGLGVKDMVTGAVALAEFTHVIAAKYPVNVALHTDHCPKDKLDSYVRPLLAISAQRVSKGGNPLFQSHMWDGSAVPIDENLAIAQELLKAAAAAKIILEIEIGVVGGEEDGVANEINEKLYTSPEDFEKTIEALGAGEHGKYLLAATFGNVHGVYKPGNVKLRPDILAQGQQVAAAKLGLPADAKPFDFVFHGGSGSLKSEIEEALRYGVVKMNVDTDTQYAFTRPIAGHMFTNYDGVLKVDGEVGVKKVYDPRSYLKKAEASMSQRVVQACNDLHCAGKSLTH
Mtb BioA inh: M. tuberculosis BioA enzyme inhibitors, primary screen, biochemical, plate reader, single point, HTS; purified M. tuberculosis BioA enzyme; inhibition, % at 9.99 µM; actives 0.096% (n = 360,000); in the data active means inhibition above about 40%
FadD28 FP inh: inhibitors of FadD28 bisubstrate probe binding, primary screen, biochemical, fluorescence polarization, single point | actives 0.22% (n = 360,000) | inhibition, % at 12.5 µM | Mycobacterium tuberculosis FadD28 fatty-acid-AMP ligase; in the data active means inhibition above about 8.5%, passing the limit was not always enough
GDH-TPI counter: GDH-TPI coupling enzyme inhibitors, primary screen, artefact control for M. tuberculosis FBA inhibitor project, biochemical, absorbance, full deck; GDH-TPI coupled enzyme counterscreen, NADH absorbance; AID 588335, 2011; actives 1.2% (n = 360,000); inhibition, % at 4.8 µM; in the data active means inhibition above about 30%;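 further: 0% = DMSO wells and 100% = wells lacking the enzyme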
3CLpro inhibitor: SARS-CoV 3CLpro protease inhibitors, primary screen, biochemical, quenched FRET; Replicase polyprotein 1ab (Severe acute respiratory syndrome coronavirus), P0C6X7; actives 0.14% (n = 290,000); inhibition, % at 6 µM; recombinant SARS-CoV 3CLpro, quenched FRET peptide cleavage; in the data active means inhibition above about 12%
Active calls of the source: *; . = no result shown; + = active, no number. Sampled rows, rich in hits. Any-hit rate of the full collection: about 3.1%.

SMILES	FBA Mtb inh	Mtb BioA inh	FadD28 FP inh	GDH-TPI counter	3CLpro inhibitor
COCCCn1c(=NC(=O)c2ccncc2)c(C#N)cc2c(=O)n3cccc(C)c3nc21	+	-2.8	-3.2	7.0	-1.1
CCc1cc(=O)oc2c(C)c(OCC(=O)NCCCn3ccnc3)ccc12	12.9	0.0	-4.7	11.8	-2.9
CC(C)NC(=O)Nc1cccc2c1O[C@@H](CN(C)C(=O)Nc1cccc3ccccc13)[C@@H](C)CN([C@H](C)CO)C2=O	.	0.0	.	.	.
CC(C)CC#Cc1cnc2c(c1)C(=O)N([C@H](C)CO)C[C@@H](C)[C@H](CN(C)C(=O)c1ccc(F)cc1)O2	.	0.7	.	.	.
CCn1c(=NC(=O)c2ccc(N3C(=O)CCC3=O)cc2)sc2c(OC)ccc(OC)c21	1.4	-2.4	-2.5	36.5*	0.9
COc1ccccc1NC(=O)N[C@H]1C=C[C@H](CC(=O)N2CCC(Cc3ccccc3)CC2)O[C@@H]1CO	.	-3.9	.	.	.
COc1ccc(S(=O)(=O)Nc2ccc3c(c2)C(=O)N([C@@H](C)CO)C[C@H](C)[C@@H](CN(C)S(=O)(=O)c2c(C)noc2C)OCCCC[C@@H](C)O3)cc1	.	0.0	.	.	.
COc1ccc(C(=O)COc2ccc3ccc(=O)oc3c2)cc1	12.3	4.0	-1.1	16.9	-4.2
Cc1ccc(NC(=O)C2CCN(S(=O)(=O)c3c(C)noc3/C=C/N(C)C)CC2)cc1	0.4	-0.2	-1.0	45.3*	0.4
C[C@@H]1CN([C@H](C)CO)C(=O)c2cc(NS(=O)(=O)c3ccc(Cl)cc3)ccc2O[C@H]1CN(C)C(=O)Nc1ccc2c(c1)OCO2	.	-0.2	.	.	.
COc1ccc(NC(=O)N(C)C[C@H]2OCCCC[C@H](C)Oc3ccc(NC(=O)Cc4ccccc4)cc3C(=O)N([C@H](C)CO)C[C@H]2C)cc1	.	-3.3	.	.	.
CN(C)c1ccc(C(=O)c2ccc(N(C)C)c3ccccc23)cc1	-0.7	1.7	-0.6	34.4*	-2.4
Cc1cc(OCC(=O)N[C@@H](Cc2c[nH]c3ccccc23)C(=O)O)c2c(C)c(C)c(=O)oc2c1	1.6	-0.2	-1.1	9.7	8.4
COc1ccc(-c2cc(C(=O)OCC(=O)N3CCCC3)c3ccccc3n2)cc1	9.0	1.3	-8.7	13.1	6.8
CC(=O)Nc1ccc(-c2nc3ccc(NC(C)=O)cc3o2)cc1	+	-0.9	-0.4	9.7	-1.4
O=C(NCc1cccs1)c1cnc2sccn2c1=O	1.6	4.7	0.5	45.1*	1.6
CCCCc1cc(=O)oc2cc(C)cc(OCC(=O)Nc3cccnc3)c12	19.0	0.1	-2.8	11.1	-0.6
CC(C)NC(=O)N[C@@H]1C=C[C@@H](CC(=O)O)O[C@@H]1CO	.	-1.2	.	.	.
O=C(NN=Cc1ccc(N(CCCl)CCCl)cc1Cl)c1cccnc1	8.2	.	-1.9	72.0*	.
O=C1/C(=C/c2cccnc2)Oc2cc(OS(=O)(=O)c3ccc(Cl)cc3)ccc21	1.0	-0.3	1.2	2.5	-0.1
O=C(CN1CCOCC1)NCC[C@H]1CC[C@@H](NS(=O)(=O)c2ccc(F)cc2)[C@H](CO)O1	.	-0.4	.	.	.
O=Cc1ccc(O)c(O)c1	-2.7	-1.6	-3.0	28.5	-1.5
COCC(=O)N(C)C[C@@H]1Oc2cc(-c3ccc(C)cc3)ccc2S(=O)(=O)N([C@@H](C)CO)C[C@H]1C	.	0.5	.	.	.
Cc1nn(C)c(C(=O)N/N=C/c2cccnc2)c1Cl	2.1	43.9*	2.3	2.4	-1.7
CCc1c(C(=O)NNC(=S)Nc2ccc(S(=O)(=O)Nc3ncccn3)cc2)csc1C	-0.9	-0.4	9.6*	10.0	-4.8
COc1ccc2c(c1)c(C(=O)N/N=C/c1cn(C)c3ccccc13)c(C)n2C	-2.6	.	-1.3	36.6*	0.1
Cc1noc(C)c1NC(=O)N[C@H]1CC[C@@H](CCNC(=O)C2CC2)O[C@H]1CO	.	-2.9	.	.	.

Screens: PubChem, several laboratories
